Screening results deposited in PubChem BioAssay by University of Kansas High Throughput Screening Laboratory.
Many of the other results were omitted from the sample, so hits are more common in it than they were.
mHTT-CaM PPI inh: mutant huntingtin-calmodulin interaction inhibitors – biochemical, AlphaScreen, primary screen; AlphaScreen His-mHTT/GST-CaM binding, luminescence; inhibition, % at 15 µM; 190,000 tested, 3.6% active; AID 1671202, 2021;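 also: 0% = both proteins with DMSO and 100% = one protein alone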
Pf apPOL block: Pf-apPOL inhibitors, biochemical, fluorescence; inhibition, % at 10 µM; Plasmodium falciparum apicoplast DNA polymerase (apPOL); AID 1794808, 2022; Recombinant Pf-apPOL, molecular beacon fluorescence, 1.5 h; 210,000 tested, 0.25% active
Active calls of the source: *; . = no result given. Rule as the data show it: active = inhibition above about 50%; inactive = the rest.

SMILES	mHTT-CaM PPI inh	Pf apPOL block
CCc1cccc(NC(=O)N2CCN(c3cc(-n4ccnc4)nc(C)n3)CC2)c1	9.3	-1.9
O=C1OCCN=C(c2ccccc2)c2ccccc21	.	-0.9
O=C(NCc1cccnc1)C1CCN(Cc2cc3ccccc3n2Cc2ccccc2)CC1	68.1*	3.1
Fc1ccc(NC(=S)Nc2ccc(Br)c(Cl)c2)cc1	-22.3	.
OCCn1c(-c2ccc(Cl)cc2)csc1=Nc1ccccc1	69.0*	-2.7
Fc1ccc(Cn2nnc(-c3cccnc3)n2)cc1	-4.5	.
CS(=O)(=O)N1CCCC(C(=O)Nc2ccc3ncsc3c2)C1 (stereo unspecified)	-22.3	-4.1
COc1ccc(CN(CCC2(Cc3ccccc3)CCOC(C)(C)C2)C(C)=O)cc1 (stereo unspecified)	11.8	2.3
CCOc1ccc(-c2csc(=Nc3ccccc3)n2CCN2CCOCC2)cc1	22.0	-3.1
Cc1ccc(-c2nc3ccccc3c(=O)n2CC(=O)Nc2ccccc2C(F)(F)F)cc1	-1.0	1.2
COc1ccc(C2=NN(c3nc4ccccc4s3)C(=O)/C2=C\N(C)C)cc1	73.0*	-1.3
COCCn1cc2c3c(cccc31)CN(C(=O)Cc1ccccc1C)CC2	62.9*	-2.3
CCOc1ccc(-c2c(C#N)c(N)nc(SCC(=O)c3ccc(OC)cc3)c2C#N)cc1	-1.0	-23.2
COc1ccc(C2/C=C\CN(C(=O)c3ccccc3)CC(=O)N2Cc2ccc(F)cc2)cc1 (stereo unspecified)	31.0	-1.4
O=C(O)C1CSC(c2ccc(Cl)c(Cl)c2)N1 (stereo unspecified)	2.0	3.6
CCCn1cc2c3c(cccc31)CN(C(=O)CC(C)(C)C)CC2	17.0	-3.1
COc1ccc(C2C3=C(CC(C)(C)CC3=O)N=C3c4ccccc4C(=O)C32)cc1OC (stereo unspecified)	64.0*	2.9
CCOc1cc(C2Nc3ccccc3C(=O)N2c2ccc(Cl)cc2)ccc1O (stereo unspecified)	1.0	-3.3
CCCN1CCN(C(=O)c2ccc(-c3ccsc3)nc2)CC1	-2.3	-9.7
COc1cccc(/C=C2\N=C(c3ccc(C)c(C)c3)OC2=O)c1	-5.0	5.1
CCCC(=O)Nc1ccccc1NC(=O)c1ccc(F)cc1	2.2	-2.6
CCn1c(/C=C/c2cccnc2)nc2ccccc2c1=O	100.0*	-1.7
CNC(=O)c1nsc2ccc(C)cc12	-0.9	0.3
Cc1ccc(COC[C@H](CC(C)C)N2CCN(C(=O)c3cccc(C(F)(F)F)c3)CCC2=O)cc1	90.6*	-2.0
CC(=O)N1CCN(CC(=O)N2N=C(c3ccc(C)c(C)c3)CC2c2ccccc2)CC1 (stereo unspecified)	46.8	3.5
SMILES	mHTT-CaM PPI inh	Pf apPOL block
CC(C)n1cc2cc(C(=O)N(C)Cc3ccccc3)sc2c1	86.2*	0.6
CC1(C)CC(=O)C2=C(C1)NC1=C(C(=O)c3ccccc31)C2c1cccs1 (stereo unspecified)	47.0	0.5
Cc1cc(NC(=O)C(C)C)nc2c1c(=O)oc1ccccc12	12.0	7.5
O=C(c1cccc(Br)c1)N1CCC(n2c(-c3ccco3)nc3cccnc32)C1 (stereo unspecified)	87.0*	-3.8
N#Cc1c(NC(=O)CCCN2C(=O)c3ccccc3C2=O)sc2c1CCCC2	-3.9	7.0
CCNC(=O)c1ccccc1-c1ccccc1C(=O)O	-5.2	-3.1
O=C(Sc1cccc2cccnc12)c1ccc([N+](=O)[O-])cc1	100.0*	-2.5
Cc1nc2ccc(Cl)cc2c2c(N)c3ccccc3n12	56.2*	-11.8
O=C(C1CCCO1)N1CCc2cc(-c3ccno3)ccc21 (stereo unspecified)	4.4	-5.7
N#CC(C#N)C(C#N)(C#N)C1CCC/C(=C\c2ccco2)C1=O (stereo unspecified)	99.0*	1.5
O=C1NC(=Nc2ccccc2)S/C1=C/c1cc(I)ccc1O	52.0*	-5.5
COc1ccc(CNC(=O)C2CCc3sc(C(=O)N4CCCC4)cc3C2)cc1OC (stereo unspecified)	1.1	-7.2
CCCCCNc1c([N+](=O)[O-])c(=O)oc2ccccc12	-6.0	-1.5
O=C(OCc1cn([C@H]2CN(CC3CCCCC3)[C@@H](c3ccccc3)C[C@@H]2O)nn1)c1ccccc1	46.9	-2.7
Cc1c(C(=O)NCCc2ccc(Cl)cc2)oc2ccc(S(=O)(=O)N3CCC(C)CC3)cc12	6.0	-3.2
CCc1cccc(C)c1NC(=O)C1CCN(c2nccc(C)n2)CC1	-0.9	-1.8
O=C(c1ccco1)N1CCc2nc(-c3ccc(F)cc3)ncc2C1	2.8	-5.3
Cc1ccc(C(=O)N2CCC(CCNS(=O)(=O)c3ccc(C)cc3)CC2)cc1	36.9	-4.2
CCOc1ccc(C(=O)Nc2ccccc2Cl)cc1Br	-8.0	-10.7
